ELG1 genotoxic: inducers of genotoxicity in HEK293T ELG1-luciferase cells | HEK293T ELG1-luciferase reporter, luminescence, 16 h | Potency, µM (top dose mostly 46 µM), for the others: top-dose activity change, positive = activation, hits mostly activators | actives 1.3% (n = 330,000); further: % of control where 0% means no effect; nearly all actives have a fitted effect of over 60% in size
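Step 1: seed 2,000 HEK293T ELG1-luciferase cells per well. Step 2: add compound or DMSO, incubate 16 hr at 37 °C. Step 3: ONE-Glo, 30 min at room temperature, read luminescence.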
SMN2 splice up: enhancers of SMN2 splice variant expression; HEK293 SMN2-luciferase splicing reporter, luminescence, 30-36 h; actives 2.8% (n = 210,000); Potency, µM (top dose mostly 46.1 µM), without a hit: at the highest dose activity change, positive = activation, most hits filed as activators; further: % of control where 0% means no effect; nearly all actives have a fitted effect of over 55% in size
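qHTS luciferase splicing reporter: luminescence rises when SMN2 exon 7 is included in transfected HEK293 cells. Compound exposure lasted 30-36 h at 37C, with 4.5 mM final sodium butyrate as control, followed by a ONE-Glo read.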
NPC1 prom act: NPC1 promoter activation; Potency, µM (highest dose often 9.22 µM), without a hit: top-dose activation, hits mostly activators; actives 2.4% (n = 320,000); Huh7 NPC1 promoter luciferase reporter, 24 h; further: % of control where 0% means no effect; nearly all actives have a fitted effect of over 60% in size
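Readout is luciferase luminescence, reflecting NPC1 promoter activation in stably transfected Huh7 cells after 24 h compound exposure at 37 °C in reduced-serum medium with 10% FBS.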
FLuc modulator: counter-screen for miR-21 project: firefly luciferase inhibitors or activators; P08659; purified FLuc, Km substrates, luminescence inhibition; Potency, µM (highest dose often 57.5 µM), for inactives: at the highest dose activity change, negative = inhibition, usual class: inhibitors; actives 6.9% (n = 360,000);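 further: plate controls were vehicle for no effect and reference inhibitor for full effect; nearly all actives have a fitted effect of over 55% in size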
Target sequence (P08659 whole entry, looked up): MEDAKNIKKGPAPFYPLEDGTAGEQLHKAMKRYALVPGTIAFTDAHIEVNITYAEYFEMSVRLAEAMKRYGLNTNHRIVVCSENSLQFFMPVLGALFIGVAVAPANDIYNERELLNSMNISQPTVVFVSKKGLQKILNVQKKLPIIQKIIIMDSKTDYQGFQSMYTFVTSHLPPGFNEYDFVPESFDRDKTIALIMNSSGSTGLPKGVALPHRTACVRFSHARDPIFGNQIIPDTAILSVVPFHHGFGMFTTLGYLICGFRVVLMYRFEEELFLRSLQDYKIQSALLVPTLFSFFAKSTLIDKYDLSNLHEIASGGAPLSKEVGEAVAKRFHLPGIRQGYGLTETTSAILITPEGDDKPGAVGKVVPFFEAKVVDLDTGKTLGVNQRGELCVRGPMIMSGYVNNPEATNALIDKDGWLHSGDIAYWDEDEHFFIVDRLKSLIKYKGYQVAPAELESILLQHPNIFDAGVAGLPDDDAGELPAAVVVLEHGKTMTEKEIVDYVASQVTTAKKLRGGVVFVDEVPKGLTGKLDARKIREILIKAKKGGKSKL
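Biochemical qHTS of compounds, final roughly 60 µM downward over six points, against 10 nM purified firefly luciferase using Km concentrations of substrates (10 uM D-luciferin, 10 uM ATP) in Tris acetate pH 7.5 buffer; luminescence output.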
Luc counter: blocks Kinase-Glo luciferase, a counter-screen artifact; Q27757; Kinase-Glo luciferase, ATP luminescence, 8 min; Potency, µM (top dose mostly 38.3 µM), for the others: at the highest dose activity change, negative = inhibition, usual class: inhibitors; actives 0.28% (n = 200,000); further: on the % scale 0 is the no-effect control and ±100 the full control effect; nearly all actives have a fitted effect of over 60% in size
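Inhibition of Kinase-Glo luciferase light generation was assessed at 10 uM ATP in pH 7.2 imidazole buffer, with luminescence measured after eight minutes at ambient temperature.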
Rab9 promoter act: Rab9 promoter activation; Huh7 Rab9 promoter-luciferase reporter, luminescence, 24 h; Potency, µM (doses to about 9.22 µM), for inactives: top-dose activation, negative = inhibition, actives largely listed as activators; actives 2.8% (n = 320,000); further: % of control where 0% means no effect; nearly all actives have a fitted effect of over 60% in size
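Stable Rab9-luc Huh7, 1500 cells/well, 2 h settle; cmpd in DMSO, 24 h, 37 °C/5% CO2; luciferase reagent 10 min RT; luminescence.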
An asterisk follows results filed as active; ? = inconclusive; nt = not tested or not shown; [ ] = remark or other dose. Shown are actives, neighbours in structure and some others; about 7.4% of the full set was active somewhere. The call rests on the fitted dose curve; in most records, active means well fitted curve in the direction sought with a large enough effect; inconclusive means small, poorly fitted or top-dose-only effect, or another doubt; inactive means no such curve, though single readings can be large; an effect the other way counts as inactive or inconclusive. Potency means the concentration at half of the fitted maximal effect.

SMILES	ELG1 genotoxic	SMN2 splice up	NPC1 prom act	FLuc modulator	Luc counter	Rab9 promoter act
Oc1ccccc1C=Nc1ccccc1-c1nc2ccccc2[nH]1	?	32µM*	?	?	-1%	?
C/C(=N\Nc1ccc(Cl)cc1)c1ccccn1	21µM*	14µM*	11%	11µM*	-2%	?
COc1cc(C2C(=O)N(C3CCCCCC3)CC(=O)N2Cc2ccccc2)ccc1OC(C)C (configuration not stated)	nt	nt	nt	-16%	nt	nt
COc1cc(C(=O)OCC(=O)c2cc(C)n(CC3CCCO3)c2C)cc(OC)c1C (configuration not stated)	3%	nt	3%	17µM*	nt	5%
COc1cc(NC(=S)NC(=O)c2cccs2)ccc1NC(=O)C(C)C	-2%	8%	19%	?	-2%	27%
COC(=O)C1=C(C(=O)OC)[C@@H]2Nc3ccccc3[C@@]23C[C@@H](C(=O)OC)N(S(=O)(=O)c2ccc(C#N)cc2)C3=N1	nt	-2%[9.22 µM]	nt	nt	-9%[7.66 µM]	nt
O=C(N/N=C/c1cc(Br)cc(Br)c1O)c1ccncc1	?	-41%	-32%	-18%	4%	-28%
Cc1ccc(Nc2nc(CSc3nnc(-c4cccs4)o3)cs2)cc1	?	-17%	21%	6.7µM*	1%	19%
CCOC(=O)c1c(NC(=O)C(C)Sc2cn(CCNC(=O)c3c(F)cccc3F)c3ccccc23)sc2c1CCC2 (configuration not stated)	nt	-3%	nt	3%	nt	nt
O=C(Nc1ccc(-c2noc(-c3cccs3)n2)cc1)c1cccnc1	?	1.3µM*	1µM*	4.8µM*	-1%	0.45µM*
O=C(N/N=C/c1cccnc1)c1ccc(F)cc1	14%	nt	27%	13µM*	nt	?
Cn1cccc1CC(=O)N/N=C/c1cccc2ccccc12	1%	8%	5%	-2%	2%	2%
CNC(=O)Nc1ccccc1F	-5%	-1%	0%	-1%	19%	-5%
CCCCC(=O)Nc1cccc(NC(=O)C(C)C)c1	1%	-9%	0%	3%	-5%	-7%
S=C(Nc1ccc(Cl)cc1)c1nc2ccccc2[nH]1	10%	14µM*	3.2µM*	3.8µM*	-9%	1.8µM*
COc1ccc(Cl)cc1NC(=O)c1cc(S(=O)(=O)N2CCc3ccccc32)cn1C	nt	nt	nt	-1%	nt	nt
CC(C)C(=O)Nc1ccc(C(=O)Nc2nnc(C(C)C)s2)cc1	12%	nt	23%	?	-1%	?
CCOC(=O)CNc1c(-c2ccc(O)cc2)nc2ccccn12	4%	-1%	3%	?	-7%	24%
CCOC(=O)CSc1nc(N)c(C(=O)Nc2ccc(N(C)C)cc2)s1	9%	-4%	0%	8.5µM*	11%	-7%
CC(=O)c1cccc(NC(=O)c2cc(-c3ccc(C)cc3)on2)c1	4.6µM*	?	?	?	0%	?
Cc1c(Cl)cccc1NC(=O)CCS(=O)(=O)c1cccc2nsnc12	nt	-3%	nt	3%	nt	nt
O=C(/C=C/Nc1ccc(F)c(Cl)c1)c1ccco1	4.1µM*	?	1%	5.4µM*	-9%	0%
COc1ccccc1/C=C1\SC(=S)N(CCC(=O)Nc2ccc(C(=O)O)c(O)c2)C1=O	4%	nt	-1%	6µM*	nt	5%
COc1cccc(NC(=O)C2CC(=O)N(c3ccc(Br)cc3)C2)c1 (configuration not stated)	nt	1%	nt	-17%	nt	nt
CCOc1ccc(CCNC(=O)c2ccc(CS(=O)(=O)Cc3ccccc3Cl)o2)cc1OCC	nt	nt	nt	-10%	nt	nt
COc1ccc(NC(=O)CSc2nc(N)c3cc4c(nc3n2)CC(C)(C)OC4)cc1	9%	nt	23%	?	nt	?
CCOC(=O)c1ccc(N=C2S/C(=C\c3cc(C)n(-c4cccnc4)c3C)C(=O)N2C)cc1	-1%	10%	-2%	3%	18%	1%
COc1ccc(C2CC(=O)c3sc(NC(C)=O)nc3C2)cc1 (configuration not stated)	?	-13%	26%	27µM*	11%	24%
O=C(Nc1ccc(Br)c(C(F)(F)F)c1)c1ccc(C(F)(F)F)cc1	-12%	nt	2%	?	nt	-3%
Fc1cccc(CSc2ccc(-c3ccco3)nn2)c1	?	?	?	12µM*	-4%	?

Bioassay records from PubChem.
